Only some compounds are listed: those with a hit (about 3.9% of all), similar ones and a draw of the others.
Vc quorum ag-1 – inducers of Vibrio cholerae quorum light production without autoinducers; V. cholerae BH1578 lux reporter, luminescence, 6 h; activation, % at 18.7 µM; hit rate 0.16% among 350,000; AID 588436; in the data active = activation mostly above about 9.7%, no sharp cut-off
SARS 3CLpro inh – SARS-CoV 3CLpro protease inhibition. P0C6X7. recombinant SARS-CoV 3CLpro, quenched FRET peptide cleavage. inhibition, % at 6 µM. hit rate 0.14% among 290,000. AID 1706; in the data active = inhibition above about 12%
GDH-TPI counter – inhibits GDH-TPI coupling enzymes, artifact for Mtb FBA screen | GDH-TPI coupled enzyme counterscreen, NADH absorbance | inhibition, % at 4.8 µM | hit rate 1.2% among 360,000 | AID 588335; in the data active = inhibition above about 30%;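 also: 0% = DMSO wells and 100% = wells lacking the enzyme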
FBA Mtb inh – inhibitors of M. tuberculosis fructose-bisphosphate aldolase; inhibition, % at 1 µM; P9WQA3; hit rate 2.3% among 360,000; purified M. tuberculosis FBA, fluorescence read-out; AID 588726; in the data active = inhibition above about 27%;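 also: 0% = vehicle and 100% = reference inhibitor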
Target sequence (P9WQA3 whole entry, looked up): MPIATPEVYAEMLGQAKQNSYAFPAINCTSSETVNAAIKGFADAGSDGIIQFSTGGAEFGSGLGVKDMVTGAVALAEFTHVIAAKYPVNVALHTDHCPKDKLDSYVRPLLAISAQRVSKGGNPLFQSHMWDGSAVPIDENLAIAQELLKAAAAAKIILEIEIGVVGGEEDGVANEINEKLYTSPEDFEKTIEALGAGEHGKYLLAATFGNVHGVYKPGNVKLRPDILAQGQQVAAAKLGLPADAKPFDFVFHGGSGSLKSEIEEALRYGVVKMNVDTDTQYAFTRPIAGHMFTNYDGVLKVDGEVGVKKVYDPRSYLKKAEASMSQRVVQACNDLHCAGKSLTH
PrPC TRFRET – cell surface PrPC inhibition, primary TR-FRET screen | inhibition, % at 13.8 µM | hit rate 0.43% among 370,000 | TR-FRET read-out | P04156; in the data active = inhibition above about 24%; also: 0% = median of the test wells and 100% = reference compound wells
Vc quorum ag-2 – induces V. cholerae light production without autoinducers. V. cholerae BH1578 lux reporter, luminescence, 6 h. AID 602243. shares compounds with Vc quorum ag-1. activation, % at 50 µM. 620 tested, under 10 active; call rule not given here
Numbers without * were called inactive; i = inactive; . = no result given.

SMILES	Vc quorum ag-1	SARS 3CLpro inh	GDH-TPI counter	FBA Mtb inh	PrPC TRFRET	Vc quorum ag-2
CCc1cc(C(=O)N2CCN(C(=O)c3ccccc3)CC2)sc1C	14.3	.	-1.4	-2.5	3.3	0.2
Cc1cc(NC2CCCCC2)nc(-c2ccccc2O)n1	16.7*	2.1	-0.3	3.5	4.1	5.1
CCc1nc2c(OCC(=O)C(C)(C)C)cccn2c1N(C)C(=O)COc1ccccc1	i	.	-11.6	-2.9	3.0	.
COc1ccc2nc3oc(C(=O)Nc4ccc(OC)c(OC)c4)cc3cc2c1	-0.2	-0.1	2.5	17.9	-5.8	.
COC(=O)C1=C(C)NC(C)=C(C(=O)OC)C1C(=O)OCC(=O)N1CCCCC1C (stereo unspecified)	1.4	.	17.9	5.9	0.3	.
CC(=O)Nc1ccc(NC(=O)c2ccccc2C)cc1	257.1*	0.2	0.0	-0.3	-0.9	-0.2
O=[N+]([O-])c1ccc(NCCN2CCOCC2)c([N+](=O)[O-])c1	33.2*	0.0	7.5	-8.2	-49.6	1.2
Cc1ccc(C(=O)COc2cc(C)nc3nncn23)cc1	923.3*	2.5	-2.6	-2.5	6.8	i
Cc1cccc(NC(=O)c2c(O)c3ccccc3n(C)c2=O)c1	70.3*	1.0	6.5	-1.3	7.6	0.0
COc1ccccc1NC(=O)Cc1csc(NC(=S)Nc2ccccc2)n1	14.3	7.0	-9.0	-6.4	1.3	0.4
CC(C)c1nc(SCC(=O)NC2CCCCC2)c2ccccc2n1	i	1.9	12.7	-2.6	3.4	.
COc1c(/C=N/NC(=O)c2ccccc2O)c(CCN(C)C(C)=O)cc2c1OCO2	3.4	-3.4	20.9	-2.8	5.5	.
O=C(Nc1cccc(S(=O)(=O)C(F)F)c1)c1ccc(S(=O)(=O)N2CCOCC2)cc1	i	2.1	14.2	2.5	10.6	.
CCN(CC(=O)Nc1c(F)cccc1F)C(=O)c1ccc(C)c(S(=O)(=O)N2CCCCC2)c1	1.8	.	0.7	0.3	.	0.2
COc1ccc(NC(=O)C(=O)NCC2CCCN2S(=O)(=O)c2ccc(C)cc2)cc1 (stereo unspecified)	14.3	.	-2.1	-1.9	14.0	-0.2
O=C(NCC1CCCO1)C1CCN(C(=O)c2ccc(Cl)cc2)CC1 (stereo unspecified)	16.7*	1.7	6.4	-0.8	1.2	0.2
Cc1ccc(C)c(S(=O)(=O)N2CCN(C(=O)c3n[nH]c(=O)c4ccccc34)CC2)c1	31.6*	.	2.5	-1.1	-3.5	322.7
Cc1ccc(S(=O)(=O)N(CC(=O)NCCSc2ccccn2)c2ccccc2F)cc1	-0.4	-0.4	-8.6	-0.1	8.3	.
CCC(=O)NCCc1nc(-c2ccccc2)no1	986.5*	.	3.1	0.4	8.2	715.8
O=C(NCc1ccccn1)C(C(=O)c1ccc(F)cc1)n1ccccc1=O (stereo unspecified)	12.5	-1.4	10.9	-1.8	0.8	-0.2
CC(C)N1CCc2c(sc(NC(=O)c3ccc4ccccc4c3)c2C(N)=O)C1	137.9*	-15.4	9.6	1.3	-10.8	1.1
COCc1[nH]nc2c1C1(CCC3(CC1)OCCO3)C(C#N)=C(N)O2	16.7*	1.8	2.1	1.9	2.4	0.0
COc1ccc([C@H]2OC(=O)C[C@H]2C(=O)N2CCCCC2)cc1OC	.	.	.	.	-3.9	.
CCn1c2ccccc2c2cc([N+](=O)[O-])ccc21	0.0	3.4	2.9	3.3	-2.2	.
COc1cc(OC)cc(-c2c(C#Cc3ccsc3)c3cc(-c4cnc(OC)nc4)ccc3n2C)c1	0.6	.	3.4	-0.5	0.7	.
SMILES	Vc quorum ag-1	SARS 3CLpro inh	GDH-TPI counter	FBA Mtb inh	PrPC TRFRET	Vc quorum ag-2
Cc1cc(C)cc(NC(=O)Cn2ncn3c(cc4ccccc43)c2=O)c1	17.9*	5.2	19.9	9.1	6.1	0.9
Cc1ccc2occ(C(c3nnnn3Cc3ccccc3)N3CCOCC3)c(=O)c2c1 (stereo unspecified)	25.0*	9.0	-8.5	1.7	1.2	0.8
COC(=O)N1CCCCC1c1cc(C(=O)NCc2ccc(Cl)c(Cl)c2)no1 (stereo unspecified)	-0.2	.	-0.9	-2.1	-9.3	.
CCn1nc(NC(=O)C2CCCO2)c2cc3cc(C)ccc3nc21 (stereo unspecified)	-0.1	1.5	11.2	14.0	-15.5	.
COc1ccc(C(=O)Nc2ccc3oc(-c4cccnc4)nc3c2)cc1OC	i	-7.9	4.7	4.7	1.1	.
COc1ccc(C(=O)O)cc1S(=O)(=O)Nc1cccc(C(F)(F)F)c1	16.7*	-5.8	3.5	3.6	-0.6	0.2
Cn1c(=O)oc2cc(S(=O)(=O)N3CCN(c4ccc(F)cc4)CC3)ccc21	97.1*	5.7	3.5	0.1	6.7	3.8
Cc1cc(C(=O)CSc2nnc(-c3ccco3)o2)c(C)n1CC1COc2ccccc2O1 (stereo unspecified)	18.4	-1.6	-2.2	-0.2	-4.2	1.2
O=S(=O)(Nc1ccc(-c2ccc3nncn3n2)cc1)c1ccc(Cl)s1	160.2*	.	20.4	10.6	5.6	-0.1
COC(=O)c1[nH]c2ccc(C)cc2c1NC(=O)Nc1ccc(OC)cc1	17.9*	-2.5	6.0	8.2	-9.6	2.4
O=C(NCc1nc(-c2ccccc2)no1)c1cccs1	179.2*	2.6	-2.8	-1.1	7.0	44.7
O=C(NCCC(=O)N1CCCCC1)c1ccc(Br)cc1	10.8	5.5	0.3	0.6	1.6	5.6
COC(=O)C1CCN(C(=O)CN(C)Cc2ccc(C(C)(C)C)cc2)CC1	40.9*	-2.3	-7.3	-1.1	5.3	11.2
Clc1ccc(-n2nnnc2Sc2ncnc3sccc23)cc1	i	4.9	14.6	5.5	3.8	.
CC(C)NC(=O)c1cnc(Sc2ncc(C(F)(F)F)cc2Cl)n1C	12.5	2.4	4.1	0.7	0.9	-0.1
O=S(=O)(Nc1ccc(-c2csc(-c3ccccc3)n2)cc1)c1ccc(F)cc1	25.0*	9.0	0.8	2.7	3.3	0.1
O=C(NC1CCCCN(Cc2cccc(Cl)c2)C1=O)c1cccc2nsnc12 (stereo unspecified)	.	.	.	.	6.6	.
CCOCCSc1n[nH]c(=O)n1CCc1ccccc1	0.6	1.9	3.3	0.9	0.1	.
CC(C)Cn1c(CN2CCN(C)C(CCO)C2)nc2ccccc21 (stereo unspecified)	72.0*	4.8	10.6	-1.4	-14.9	-0.1
CCCn1c(CCNC(=O)c2cccs2)nc2ccccc21	-0.2	-1.6	6.2	-3.2	0.0	.
Cc1noc2c1C(c1ccc(N(C)C)cc1)C1=C(CC(C)(C)CC1=O)N2 (stereo unspecified)	i	-0.9	-5.5	0.1	-2.4	.
CCN1CCN(C(=O)c2ccc(COc3ccc(Cl)cc3)o2)CC1	12.5	2.3	-0.3	2.5	-3.7	1.3
Cn1c(SCC(=O)Nc2ncc(C(F)(F)F)cc2Cl)nnc1-c1ccc(Cl)cc1	-2.7	1.1	0.4	3.1	-1.6	.
Cn1cnnc1SCCOc1ccc(Cl)cc1	132.1*	1.1	0.0	3.0	2.8	91.2
O=C(COCc1ccncc1)N1CCN(c2ccc(F)cc2Cl)CC1	.	.	.	.	9.5	.
COc1cccc(C(=O)N[C@H](C(=O)N2CCC[C@H]2C(=O)NC2CCCC2)c2ccccc2)c1	.	.	.	.	-1.2	.

From PubChem BioAssay
